Inhibition data for ten molecules are collected here from ChEMBL document CHEMBL4513139, “CO-ADD screening of University of Strathclyde (UK) compounds”.

By Inhibition is commonly meant the relative decrease from the control value, in per cent.

SMILES strings stand for the structures. Measured potencies and affinities stand elsewhere.

The test system of this experiment is Staphylococcus aureus. The following applies: Concentration 32 ug.mL-1; ASSAY_TEST Inhibition of Bacterial Growth; detection method Absorption (OD600); MEDIA CAMHB; plate type 384well; NBS; CORNING #3640; time 18 hr.
In the case of `CC(=N)Nc1cc(C(=O)Nc2cc(C(=O)Nc3cc(C(=O)NCCN4CCOCC4)n(C)c3)n(C)c2)n(C)c1.O=C(O)C(F)(F)F.O=C(O)C(F)(F)F`, the Inhibition worked out at 23.57%.

For the molecule `COc1cccc(C(=N)Nc2cc(C(=O)Nc3cc(C(=O)NCCC(=N)N)n(C)c3)n(C)c2)c1.O=C(O)C(F)(F)F.O=C(O)C(F)(F)F`, the Inhibition is listed as 96.74%.

Take `CC(C)CCc1sc(NC(=O)c2cc(NC(=O)c3ccc(/C=C/c4cc5ccccc5nc4On4nnc5ccccc54)cc3)cn2C)nc1C(=O)NCCN1CCOCC1.O=C(O)C(F)(F)F`: the Inhibition is listed as -16.43%.

With `CC(C)CCc1sc(NC(=O)c2cc(NC(=O)c3cc(NC(=O)CCC(=O)O)cn3C)cn2C)nc1C(=O)NCCCN(C)C.O=C(O)C(F)(F)F`, the Inhibition came out at 3.82%.

In the case of `CC(C)c1sc(N)nc1C(=O)Nc1cc(C(=O)Nc2cc(C(=O)NCCN3CCOCC3)n(C)c2)n(C)c1.O=C(O)C(F)(F)F`, the Inhibition is recorded as 1.1%.

Regarding `Cc1ncc(Cn2cc(CCCN)nn2)c(N)n1.Cl`, the Inhibition came to 14.19%.

For the molecule `COc1cccc(C(=N)Nc2cc(C(=O)Nc3cc(C(=O)Nc4cc(C(=O)NCCCN5CCOCC5)n(C)c4)n(C)c3)n(C)c2)c1.O=C(O)C(F)(F)F.O=C(O)C(F)(F)F`, the Inhibition is given as 26.72%.

For `Cc1ccc(S(=O)(=O)NCCc2cn(Cc3cnc(C)nc3N)nn2)cc1`, the Inhibition is given as 16.06%.

Consider `CCOC(=O)CCC(NC(=O)c1ccc(NCc2cn(Cc3cnc(C)nc3N)nn2)cc1)C(=O)OCC` (stereo not given), for which the Inhibition was -1.1%.

`CC(=O)Nc1cc(C(=O)Nc2cc(C(=O)Nc3cc(C(=O)NCCCN(C)C)n(CCC(C)C)c3)n(C)c2)n(C)c1.O=C(O)C(F)(F)F`: the Inhibition came out at 9.82%.
